System: RARa:RXR (NR concentration 270 nM, RXRa partner concentration 90 nM)
Test: PBM binding z-score (relative to random genomic background probes); higher = stronger binding; sequences stand for … in GC…GCGATTGACAGCGTAGAATGAAGG
Outline: (§1)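 On custom Agilent 4×180K arrays, double-stranded probes with 34-nt variable regions carried direct-repeat seeds, single-nucleotide variants, half-site ablations or random human genomic background. Ligand-free nuclear receptor dimers were applied for 1 h, and binding was read with antibodies against each partner (one per run). Binding z-scores come from regression-normalized fluorescence, with the random background probes as reference.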

Sequence	PBM binding z-score
TAGCCTAGGTCATGGGGGCCAGTATAGTGTCGGC	3.41
ATCTCTAGGTAAAAGTTCAGGGAATCCCGAGGAT	2.06
CTCGAAAGGTCGTGCTCAGGTGTGTATACCAAAC	4.07
ACTTACGGGTCGACGAGGTTATAGCACGCGTATA	2.75
AGTCAAAGTTCTCTAGGTAACGTAAGATTCAGCT	0.366
AGAATGCGGTTATACGTAGATCAGGGAAGAAAGT	-0.261
AGAATGAGGTTCAGATCAGGGAAACAGAATACAT	1.41
CCTACTGGGCCATCAGGTCACTGATATCAACGTT	1.94
CGTCCAAGGTCAGCAGGTTAGTGAAAGCGACGTG	3.24
CGTCCAAGGTGAATGCTAGGTCAGTGAAAGCATT	1.8
TGAATGAGGTTATAAGATCAGGGTACGTTGCAAA	1.74
TCTGCTAGCTCAACGATGGTCAGCTAATCTGCTA	-0.407
TCTTGTAGATCAAGCGGGTTAAGAAAGCCTGAGT	0.0624
ATATGTAGGTTATTGGGTCATTCAGTTTGCGCAT	3.36
ATCTCTAGGTAACCAGTTCAGTGAAAGAGAGGAC	1.04
TCTTGTAGACCAAGCAGGTTAAGAAAGCCTGAGT	0.56
CCTACTGGGCCATTCAGAGCTCATTGATCATATG	-0.258
AGAATGAGGTTATTAAGATCAAGGAATTGCGGTC	1.58

System: RARa homodimer (NR concentration 270 nM)
Test: as above
Outline: as §1

Sequence	PBM binding z-score
CAAACTAGGACAAGAGGTCAAAGTCCGCTTCCCG	0.963
GGAACAAGGGCAAAGTTGATAGCATCTGTCGACG	0.248
ACTTACGGGTCAAAGAGGTTATAGCACGCGTATA	1.4
CCGACTGGGGCATAAGGTTACCAGAAGCCAGCCC	-0.798
ACTATTAGTTGAGACGAGAGCAACCGATAGGTTG	0.747
TCGAGTAGGTTAGTCAGGGCATTCAGCCAACATA	0.35
TCGAGTAGGTGAGGGGCATTCAGAATGGCGTCGA	-0.832
ATATGTAGGTTAAGGTTCATTCAGGTTGGTTCGC	1.87
AGAATGAGGTTATTCGTAGATCAGGGAAGAAAGT	0.0936
GCGACTGGGGCACAGCAGGTTACCATAAGGTTGG	-0.475
GGAACGCGGGCATTCGAGTTGATAGCATGGCGAT	-1.13
CCTACTGGGCTACGAAAGGTCATTGATTCAGTGA	0.708
ACTTACCGGTCAACGAGGTTATAGCACGCGTATA	1.15
CTCGAAAGGTCGTGCTCAGGTGAGGATACCAAAC	0.325
GCTATGAGTTGAAAGGGCAACCGAATGATTCTCG	0.195
ATTTGTAGGTTAAGGGTCATTCAGGTTGGTTCGC	4.5
TATTGTAGATCAAGCAGGTTAAGAAAGCCTGAGT	0.348
CGTCATAGTTCAACTAAGGTAACGTAAAGCACGC	1.04
TGTCAAAGTTCAAAGGTAACCTAAGTATCCACAC	1.28
CGTCCATGGTCAGAGAGGTCAGTGAATGCCGAGT	0.23

Sequence	PBM binding z-score
ACTCGGAGGACAAAGGTCAGAGGTACGCCAGTGA	0.603
CTCGAAAGGTCGGTTTAGGTGAGTATACGGATAA	0.736
TAGCCTAGGTCATGGGGGCCAGTATAGTGTCGGC	0.4
ATCTCTAGGTAAAAGTTCAGGGAATCCCGAGGAT	1.33
CTCGAAAGGTCGTGCTCAGGTGTGTATACCAAAC	-0.478
ACTTACGGGTCGACGAGGTTATAGCACGCGTATA	-0.198
AGTCAAAGTTCTCTAGGTAACGTAAGATTCAGCT	0.183
AGAATGCGGTTATACGTAGATCAGGGAAGAAAGT	-0.54
AGAATGAGGTTCAGATCAGGGAAACAGAATACAT	0.488
CCTACTGGGCCATCAGGTCACTGATATCAACGTT	-0.142
CGTCCAAGGTCAGCAGGTTAGTGAAAGCGACGTG	0.634
CGTCCAAGGTGAATGCTAGGTCAGTGAAAGCATT	-0.245
TGAATGAGGTTATAAGATCAGGGTACGTTGCAAA	0.229
TCTGCTAGCTCAACGATGGTCAGCTAATCTGCTA	-1.12
TCTTGTAGATCAAGCGGGTTAAGAAAGCCTGAGT	-0.21
ATATGTAGGTTATTGGGTCATTCAGTTTGCGCAT	2.83
ATCTCTAGGTAACCAGTTCAGTGAAAGAGAGGAC	1.15
TCTTGTAGACCAAGCAGGTTAAGAAAGCCTGAGT	-0.3
CCTACTGGGCCATTCAGAGCTCATTGATCATATG	-0.409
AGAATGAGGTTATTAAGATCAAGGAATTGCGGTC	1.15
